This is an account of results in PubChem BioAssay (EPA / NIEHS).

Results filed as inconclusive are left out. Active and inactive are the calls of the source. The calls were made as follows: active = hit-call score of the fitted dose curve at least 0.9, where 1 is the maximum; inconclusive = response in the unintended direction; inactive = score below 0.9.

Sequence of Peroxisome proliferator-activated receptor gamma (Homo sapiens) (P37231 whole entry, looked up, the tested form may be a part): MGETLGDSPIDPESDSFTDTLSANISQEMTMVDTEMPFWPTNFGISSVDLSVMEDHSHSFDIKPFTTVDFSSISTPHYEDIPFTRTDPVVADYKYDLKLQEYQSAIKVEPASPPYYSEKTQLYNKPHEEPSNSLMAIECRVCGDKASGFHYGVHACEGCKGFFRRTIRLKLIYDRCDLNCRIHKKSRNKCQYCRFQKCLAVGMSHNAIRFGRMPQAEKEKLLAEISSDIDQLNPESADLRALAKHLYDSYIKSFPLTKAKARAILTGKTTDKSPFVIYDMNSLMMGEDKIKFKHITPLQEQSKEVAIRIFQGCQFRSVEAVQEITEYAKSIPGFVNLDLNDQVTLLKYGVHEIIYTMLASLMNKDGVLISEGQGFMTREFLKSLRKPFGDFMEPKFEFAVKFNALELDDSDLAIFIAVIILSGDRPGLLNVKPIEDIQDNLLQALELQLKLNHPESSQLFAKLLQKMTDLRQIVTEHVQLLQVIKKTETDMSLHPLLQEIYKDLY

The target in the assay is Peroxisome proliferator-activated receptor gamma (Homo sapiens) (UniProt P37231). The assay is described as follows: OT_PPARg_PPARgSRC1_0480: Odyssey Thera (OT) 8-hour Protein-Complementation Assay for Peroxisome Proliferator-activated Receptor Gamma / SRC-1 Co-activator (AID 2283387).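 Also: nuclear to cytoplasmic split Venus YFP fluorescence ratio reporting PPARg SRC-1 interaction.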 The procedure:
OT_PPARg_PPARgSRC1_0480 is a cell-based assay that uses HEK293T, a human kidney cell line, with measurements taken at 8 hours after chemical dosing in a 384-well plate.OT_PPARg_PPARgSRC1_0480 is one of one assay component(s) measured or calculated from the OT_PPARg_PPARgSRC1_0480 assay. It is designed to make measurements of protein fragment complementation, a form of binding reporter, as detected with fluorescence intensity signals by Protein-fragment Complementation technology.Data from the assay component OT_PPARg_PPARgSRC1_0480 was analyzed into 1 assay endpoint. This assay endpoint, OT_PPARg_PPARgSRC1_0480, was analyzed in the positive analysis fitting direction relative to DMSO as the negative control and baseline of activity. Using a type of binding reporter, measures of receptor for gain-of-signal activity can be used to understand the binding at the pathway-level as they relate to the gene PPARG. Furthermore, this assay endpoint can be referred to as a primary readout, because the performed assay has only produced 1 assay endpoint. To generalize the intended target to other relatable targets, this assay endpoint is annotated to the nuclear receptor intended target family, where the subfamily is non-steroidal.
The OT PPARg/SRC-1 assay assessed receptor-chemical interactions using a rapidly maturing, intensely fluorescent mutant of YFP known as Venus, rationally dissected into two separate fragments. The fragments were obtained as follows: first, fragments coding for YFP1 and YFP2 (corresponding to amino acid residues 1-158 and 159-239 of the full length YFP, respectively) were generated by oligonucleotide synthesis (Blue Heron Biotechnology), and then PCR mutagenesis was used to generate the mutant fragments IFP1 and IFP2. Fusion constructs were transfected into HEK293T cells with a (Gly4Ser)2 linker between the PPARg/SRC-1 and YFP fragment genes to facilitate complementation when interacting proteins bring fragments into close proximity. The construct is transiently transfected in HEK293T cells 48 hours prior to treatment with test compounds. Cells are seeded into optical quality 384-well poly-D-lysine coated plates in MEM alpha medium (Invitrogen) supplemented with 10 percent FBS (Gemini Bio-Products) 1 percent penicillin and 1 percent streptomycin, and grown in 37C incubator equilibrated to 5 percent CO2. Cells are allowed to adhere for 24 hours prior to treatment with compounds of interest or controls for 8 hours. Cells are fixed in 4 percent formaldehyde and stained with Draq5 (BioStatus) to identify cells and subcellular compartment boundaries prior to signal detection. 8 Images per well were acquired on an Evotec Opera at 2 wavelengths (488 and 635nm), and the ratio of fluorescence in the nucleus relative to fluorescence in the cytoplasm (N/C Ratio) in the 488nm channel was calculated for a minimum of 350 cells per image.
Regarding `CCC[CH2][Sn]([CH2]CCC)([CH2]CCC)[CH2]CCC`, the outcome was inactive.

Regarding `COc1ccccc1N`, the call was inactive.

For the compound `COCCl`, the compound was classed as inactive.

`C=CC(Cl)CCl` (stereo not given): the compound was called inactive.

Consider `Oc1cc(Cl)c(Cl)cc1Cl`, for which the call was inactive.

For the compound `O=[N+]([O-])c1ccc(Cl)c([N+](=O)[O-])c1`, the compound was classed as inactive.

With `O=C(O)COc1cc(Cl)c(Cl)cc1Cl`, the call was inactive.

With `Cc1cc(Cl)ccc1OCCCC(=O)O`, the compound was classed as inactive.

With `CCCCCCCCCCCCN(C)C`, the compound was called inactive.

As for `O=C(NC(=O)c1c(F)cccc1F)Nc1cc(Cl)c(OC(F)(F)C(F)C(F)(F)F)cc1Cl` (stereo not given), the compound was classed as inactive.

As for `CC1(C)[C@H](C(=O)O[C@H](C#N)c2cccc(Oc3ccccc3)c2)[C@@H]1/C=C(\Cl)C(F)(F)F`, the compound was called inactive.

For the compound `N#CS`, the compound was classed as inactive.

In the case of `CN(N=O)C(N)=O`, the result was inactive.

As to `CCN(CCO)CCO`, the compound was classed as inactive.

`Clc1cccc(Cl)c1Cl`: the result was inactive.

Consider `N#CCCC(Br)(C#N)CBr` (stereo not given), for which the outcome was inactive.

For the compound `Nc1ccc(N)cc1`, the result was inactive.

For the compound `CCOP(=S)(OCC)O/N=C(\C#N)c1ccccc1`, the compound was classed as inactive.

In the case of `O=c1[nH]c(=O)n(Cl)c(=O)n1Cl`, the compound was called inactive.

As for `O=[N+]([O-])c1ccccc1O`, the compound was classed as inactive.

`Nc1ncn[nH]1`: the compound was called inactive.

As to `Cc1cc(Cl)ccc1O`, the outcome was inactive.

Take `O=C(CCl)Nc1ccccc1`: the result was inactive.

Turning to `O=C(O)C1(c2ccc3c(c2)OC[C@H](Cc2ccc(-c4ccccc4)cc2)[C@H]3O)CCCC1`, the outcome was inactive.

`O=c1nc(O)n(Cl)c(=O)n1Cl`: the call was inactive.

For `CCOCn1c(-c2ccc(Cl)cc2)c(C#N)c(Br)c1C(F)(F)F`, the compound was called inactive.

As to `COc1ccc(N)cc1`, the outcome was inactive.

In the case of `CCCSP(=S)(OCC)Oc1ccc(SC)cc1` (stereo not given), the call was inactive.

Turning to `N#Cc1cccnc1`, the result was inactive.

`C=CCN=C=S`: the compound was called inactive.

For `CC(C)(C)c1ccccc1O`, the compound was called inactive.

With `N#CCC#N`, the outcome was inactive.

Take `CC(C)N(C(=O)CCl)c1ccccc1`: the result was inactive.

For `Cc1cc(Cl)ccc1OC(C)C(=O)O` (stereo not given), the outcome was inactive.

`OCCCCO`: the call was inactive.

On to `COC(=O)Nc1cccc(OC(=O)Nc2cccc(C)c2)c1`, for which the outcome was inactive.

As to `COc1nn(C(=O)NS(=O)(=O)c2ccccc2OC(F)(F)F)c(=O)n1C`, the call was inactive.

`Oc1c(Br)cc(Br)cc1Br`: the compound was classed as inactive.

For the compound `O=C(O)COc1ccc(Cl)cc1`, the compound was called inactive.

Consider `O=CCCl`, for which the compound was called inactive.
